Assay outcomes from PubChem BioAssay.
Sampled rows, rich in hits. Any-hit rate of the full collection: about 5%.
ALR inh = inhibitors of human ALR sulfhydryl oxidase, primary screen, biochemical, H2O2 detection, HRP-luminol luminescence, single point | FAD-linked sulfhydryl oxidase ALR (Homo sapiens), P55789 | purified ALR, DTT oxidation | inhibition, % (test concentration not listed) | actives 3.8% (n = 290,000);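 active = mean replicate inhibition above about 79%, with every replicate also reaching it, limit read from the data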
AI-2 QS modul = Vibrio harveyi AI-2 quorum sensing modulators, primary screen, JMH597 strain, luminescence/OD600 ratio | actives 0.4% (n = 300,000) | AID 2094, 2009 | activity change, % at 7.5 µM | Vibrio harveyi JMH597 AI-2 luminescence/OD600 ratio, 9 h; stronger effect = lower value; strain lacks LuxN and CqsS sensors; 0 = neutral-control median; in the data active = activity change below about -75%, passing the limit was not always enough;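 note: luminescence divided by OD600 gain over 9 h not by final OD600 alone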
CHT PAM = CHT positive allosteric modulators, primary screen, cell-based, membrane potential dye, choline EC20; High affinity choline transporter 1 (Homo sapiens), Q9GZV3; CHT-expressing cells; stronger effect = higher value; LV-AA mutant CHT in HEK293 cells; B-score at 10 µM; actives 0.49% (n = 310,000); AID 488977, 2010;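 active = initial fluorescence not abnormally high and integrated response B-score, plate-corrected, over 3 SD above library mean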
PREPL inh = PREPL enzyme inhibitors, primary screen, biochemical, fluorescence polarization; Prolyl endopeptidase-like (Homo sapiens), Q4J6C6; recombinant PREPL, fluorescence polarization activity-based probe; inhibition, % at 5.96 µM; actives 0.68% (n = 320,000); AID 2751, 2010; in the data active = inhibition above about 43%;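 note: 0% = enzyme with DMSO and 100% = wells lacking enzyme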
Target sequence (Q4J6C6 whole entry, looked up): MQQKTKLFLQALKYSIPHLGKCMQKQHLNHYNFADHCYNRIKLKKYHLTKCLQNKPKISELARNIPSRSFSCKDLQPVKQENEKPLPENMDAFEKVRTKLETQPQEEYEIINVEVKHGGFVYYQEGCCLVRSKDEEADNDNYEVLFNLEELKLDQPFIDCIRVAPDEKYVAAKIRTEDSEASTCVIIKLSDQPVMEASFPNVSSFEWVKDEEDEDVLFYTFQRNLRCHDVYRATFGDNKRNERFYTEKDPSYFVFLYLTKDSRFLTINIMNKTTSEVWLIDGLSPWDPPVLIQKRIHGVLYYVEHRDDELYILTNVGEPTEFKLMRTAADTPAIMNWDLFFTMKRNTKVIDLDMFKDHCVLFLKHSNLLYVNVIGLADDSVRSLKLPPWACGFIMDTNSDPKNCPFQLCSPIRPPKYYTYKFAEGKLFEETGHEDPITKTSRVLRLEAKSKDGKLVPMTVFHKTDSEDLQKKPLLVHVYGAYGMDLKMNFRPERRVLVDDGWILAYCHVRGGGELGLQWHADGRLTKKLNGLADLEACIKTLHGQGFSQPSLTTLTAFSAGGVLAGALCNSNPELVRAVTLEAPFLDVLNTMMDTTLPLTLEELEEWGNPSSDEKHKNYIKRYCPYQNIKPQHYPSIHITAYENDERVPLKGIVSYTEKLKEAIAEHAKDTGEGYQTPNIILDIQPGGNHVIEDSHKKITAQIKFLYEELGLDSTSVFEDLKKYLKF
CHT inh = inhibitors of human choline transporter CHT. actives 0.86% (n = 310,000). High affinity choline transporter 1 (Homo sapiens), Q9GZV3. CHT-expressing cells, membrane potential dye, choline response; stronger effect = lower value. AID 488975, 2010. B-score at 10 µM;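 active = B-score over 3 SD under the library average, and starting fluorescence ratio not unusually high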;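 note: choline stimulus applied at its EC90 after an EC20 pre-addition; B-score computed on integrated fluorescence ratio after choline addition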
CHT inh conf = CHT inhibitors, confirmation, cell-based, membrane potential dye, duplicate; CHT-expressing cells, choline membrane potential dye; LV-to-AA substituted CHT, HEK293 cells; actives 70% (n = 2,400); shares compounds with CHT inh; AID 493221, 2011; CHT activity remaining % of control (stronger effect = lower value), % at 10 µM;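 active = choline transporter activity left, mean of duplicates at 10 µM, below buffer-only control mean minus 3 SD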;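 note: depolarization triggered by choline at its EC90 following an EC20 pre-addition; 0% = hemicholinium-3 full block and 100% = buffer-only control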
HEK293 CHT ctr = membrane potential effects in parental HEK293, counter-screen for CHT inhibitor project, cell-based, membrane potential dye; choline response; active = decrease or increase beyond buffer ±3SD; AID 493222, 2011; membrane potential ratio readout (active if shifted either direction beyond buffer ±3SD; no single direction) at 10 µM; shares compounds with CHT inh; actives 4% (n = 2,400);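 note: parental cells lack the transporter so any hit is non-specific; ratio is peak minus trough fluorescence over baseline after EC90 choline challenge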
* = called active by the depositor; i = inactive; . = not tested or not shown.

SMILES	ALR inh	AI-2 QS modul	CHT PAM	PREPL inh	CHT inh	CHT inh conf	HEK293 CHT ctr
CC(C)c1ccc(NC2CCCN(C(=O)CCN3CCCO3)C2)cc1 (stereo unspecified)	67	31	i	9	i	.	.
Cc1cccc(-n2nnc3c(=O)n(Cc4ccccn4)cnc32)c1	-1	24	i	6	i	.	.
O=C(NC1CCCCC1)C(c1ccc2ncccc2c1)N(Cc1cccs1)C(=O)c1cccs1 (stereo unspecified)	-6	13	i	-6	-5.5*	i	i
Cc1ccc(C)c(N(C)S(=O)(=O)c2cccc3nsnc23)c1	.	10	i	4	-5.2*	i	i
O=C(N/N=C\c1c[nH]c2ccccc12)c1ccc(O)cc1	46	9	i	.	i	.	.
CCCN(CCC)C(=O)C1CCN(c2ccc(S(=O)(=O)N3CCOCC3)cc2[N+](=O)[O-])CC1	-1	8	i	6	i	.	.
CCN1C(=O)c2cccc3c(S(=O)(=O)NCC4CCCO4)ccc1c23 (stereo unspecified)	.	15	i	12	i	.	.
O=S(=O)(c1ccc2ccccc2c1)N1CCN=C1SCc1cccnc1	99*	12	i	7	-5*	i	i
Cc1ccc(-c2nc3c(Cl)cc(Cl)cc3c(=O)n2O)cc1	-2	12	i	21	-5.5*	46%*	i
O=C(c1ccc(F)c(F)c1)N1CCCc2ccccc21	-3	7	i	-9	i	.	.
Cc1ccccc1OC(=O)c1cccc(S(=O)(=O)N2CCN(C)CC2)c1	.	.	.	-8	.	.	.
COc1ccc(NC(=O)CCNS(=O)(=O)c2cc(Br)cnc2N)c(OC)c1	-6	15	i	3	i	.	.
CCCCNC(=O)c1ccc2c(OCC)n(CCCC)nc2c1	-1	17	i	-5	-7.1*	57%*	i
CCCCCCC1CC(C)(/C(C)=N/NC(N)=O)OC1=O (stereo unspecified)	-9	28	i	9	i	.	.
CSc1ccccc1C(=O)NCCS(=O)(=O)N1CCN(c2ccc(F)cc2)CC1	6	15	i	-2	-5.3*	38%*	i
COCCNC(=S)N/N=C(\C)CCc1ccc2c(c1)OCO2	4	17	i	10	i	.	.
CCCn1c2ccccc2c2cnn(CC(=O)OC)c(=O)c21	66	25	i	3	-5.8*	24%*	i
O=C(C1CC(=O)N(c2ccccc2F)C1)N1CCOCC1 (stereo unspecified)	9	.	.	8	.	.	.
CC(C)c1nc(C(=O)N2CCCC(N3CCN(c4cccc(Cl)c4)CC3)C2)cs1 (stereo unspecified)	-15	-8	i	23	-12*	2.6%*	i
COc1ccc(CNc2ncc(-c3ccccc3)n2C)cc1	42	22	i	3	-5.5*	57%*	i
COc1ccc(/C=N/N(Cc2ccccc2)c2ccccc2)cc1O	.	40	i	19	i	.	.
COc1ccc(S(=O)(=O)Nc2ccc(S(=O)(=O)Nc3nccs3)cc2)cc1	.	0	i	16	i	.	.
Oc1cccc(C(O)CNCc2ccc(OCc3ccc(Cl)cc3Cl)cc2)c1 (stereo unspecified)	3	36	i	18	-5.6*	69%*	i
Oc1ccc(C=NCCc2ccccc2)cc1	-1	6	i	2	i	.	.
CCNc1nc2[nH]c(=O)c3c(c2s1)OC(N)=C(C#N)C3c1ccc(C)cc1 (stereo unspecified)	-7	31	i	11	-5*	67%*	i
CC1(C)CC2CC(C)(CN2C(=O)CCCN2C(=O)c3ccccc3C2=O)C1 (stereo unspecified)	-2	11	i	8	-6.8*	48%*	i
Cc1ccccc1CN1[C@@H](C(C)C)COCCS1(=O)=O	-15	30	i	3	i	.	.
